Here are results for 15 molecules from PubChem BioAssay (NCI).

Holding throughout (experiment): NCI-60 one-dose screen, 48 h (100 = growth as untreated, 0 = no growth, -100 = all killed)
Common to all, as to details: 10 µM unless noted

Assay [1] deals with NCI-H23 lung.
Assay [2] relates to NCI-H226 lung.
In assay [3] the test system is NCI-H322M lung.
For assay [4], the system named is HOP-62 NSCLC.
Assay [5] has as its system NCI-H460 lung.
For assay [6], the system named is NCI-H522 lung.
Assay [7] deals with A549/ATCC NSCLC.
In assay [8] the test system is 786-0 renal.
Assay [9] has as its system COLO 205 colon.
Assay [10] deals with DU-145 prostate.
For assay [11], the system named is K-562 leukemia.
Assay [12] concerns MALME-3M melanoma.
Assay [13] concerns MDA-MB-231 breast.
Assay [14] concerns RXF 393 renal.
Assay [15] has as its system SF-268 CNS.
In assay [16] the test system is SF-295 CNS.
The test system of assay [17] is SF-539 CNS.
The test system of assay [18] is UACC-257 melanoma.
The test system of assay [19] is M14 melanoma.

Structures are written as SMILES. About 83,000 compounds went through this panel and 20% of them were active in at least one assay; those are over-represented in the sample as a whole.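 Results are percent growth after 48 hours of single-concentration exposure. 100 means growth as in untreated cells, lower positive values show inhibition; negative values down to -100 show cell death.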 Values without a mark were called inactive. The source made the active and inactive calls. How the source made its calls: active means growth percent below 10; inactive means the rest.

Turning to `C=C1CCC2C3(C)COC(c4ccco4)OC3CCC2(C)C1CC(Sc1ccccc1)C1=CCOC1=O` (stereo not given), the growth in assay [1] is 64.8%; in assay [2] it was 31.5%; in [3] it was 92.2%; in assay [4] it was 100%; in [5], 105%; in assay [6], 7.02% (active). Also, the growth in assay [7] was 53.7%; in assay [8], 62.7%; in assay [9], 98%; in assay [10], 78.4%; in assay [11], 18.5%; in assay [12] it was 94.9%. The growth in assay [13] is 78.5%; in assay [14], 96.5%; in assay [15], 91.5%; in assay [16], 76.1%; in [17], 48.3%; in assay [18] it was 54.1%. Besides, in assay [19], the growth is 61.6%.

On to `O=C(O)Cn1c(O)c(/C=C2/C=c3cc4c(cc3=NC2=O)OCCO4)sc1=S`, for which the growth in [1] was 97.7%; in assay [2], 103%; in [3] it was 101%; in assay [4], 105%; in assay [5], 118%; in assay [6], 103%. Also, the growth in assay [7] was 114%; in assay [8] it was 108%; in [9], 119%; in assay [10], 118%; in assay [11] it was 106%; in [12], 100%. For the same molecule, the growth in assay [13] was 103%; in assay [14], 117%; in assay [15] it was 118%; in assay [16], 94.6%; in assay [17], 107%; in assay [18], 108%. Besides, the growth in assay [19] was 111%.

For `COc1c(F)ccc(C(=O)Nc2ccc3nc(NC(=O)C4CCCN(S(=O)(=O)c5ccc(Br)s5)C4)sc3c2)c1F` (stereo not given), the growth was 82.7% in assay [1]; 75.1% in assay [2]; 97.9% in [3]; 104% in [4]; 86.5% in assay [5]; 74.2% in assay [6]. The growth in [7] was 79.7%; in [8] it was 61.5%; in assay [9], 101%; in assay [10], 88%; in assay [11], 68.9%; in [12], 88.9%. Further, the growth in assay [13] is 81.6%; in [14] it was 36.1%; in [15], 64.1%; in assay [16], 69.3%; in assay [17], 78%; in [18] it was 88.7%. In addition, the growth in [19] is 89.7%.

With `CN(C)c1nc(NCCNS(=O)(=O)c2ccc(C3=Nc4c(N)nc(N)nc4NC(c4ccc(Cl)cc4)C3)cc2)nc(Nc2ccc(F)cc2)n1` (stereo not given), the growth is 50.8% in assay [1]; 54.7% in assay [2]; 66% in assay [3]; 80.3% in assay [4]; 19.4% in [5]; 40.1% in assay [6]. In addition, the growth in assay [7] is 62.7%; in [8], 24.3%; in [9], 3.23% (active); in assay [10], 64%; in assay [11], 11.8%; in assay [12], 14.6%. The growth is 11.2% in assay [13]; 20.1% in assay [14]; 43.7% in assay [15]; 48.5% in assay [16]; -51.1% (active) in assay [17]; 42.6% in assay [18]. For the same molecule, in [19], the growth was 11.6%.

`CN(C)c1nc(NCCNS(=O)(=O)c2ccc(C3=Nc4c(N)nc(N)nc4NC(c4ccc(C(F)(F)F)cc4)C3)cc2)nc(Nc2ccc(F)cc2)n1` (stereo not given): the growth in [1] is 31.5%; in assay [2] it was 24.3%; in [3], 46.7%; in assay [4], 56.1%; in [5], -7.38% (active); in [6], 5.71% (active). Further, the growth was 45.8% in assay [7]; -35.4% (active) in assay [8]; -83.5% (active) in [9]; 26.9% in assay [10]; 1.59% (active) in [11]; -36.8% (active) in assay [12]. Also, the growth in [13] was -37.4% (active); in assay [14], -11.9% (active); in assay [15] it was 28%; in assay [16] it was 20.8%; in [17], -65.4% (active); in assay [18], 43%. The growth in assay [19] was 7.55% (active).

With `CCOC(=O)c1ccc(Nc2nc(NN)nc(-c3ccc(OC)cc3)c2C#N)cc1`, the growth in assay [1] is 115%; in [2] it was 112%; in assay [3] it was 123%; in [4] it was 109%; in assay [5], 109%; in assay [6], 103%. For the same molecule, the growth is 105% in assay [7]; 99.3% in [8]; 116% in [9]; 113% in assay [10]; 1.69% (active) in [11]; 92.4% in [12]. The growth in [13] was 85.1%; in [14], 124%; in [15], 98.2%; in assay [16], 111%; in assay [17], 110%; in assay [18], 46%. For the same molecule, in assay [19], the growth is 71.6%.

As for `COc1c(F)ccc(C(=O)Nc2ccc3nc(NC(=O)C4CCCN(S(=O)(=O)c5ccc(C(F)(F)F)cc5)C4)sc3c2)c1F` (stereo not given), the growth in assay [1] was 94.4%; in assay [2], 81.3%; in assay [3] it was 91.9%; in assay [4], 94.6%; in [5] it was 78%; in assay [6] it was 76%. Moreover, the growth is 75.3% in assay [7]; 62.9% in assay [8]; 84.2% in assay [9]; 88% in assay [10]; 64.6% in [11]; 89% in assay [12]. In addition, the growth in assay [13] was 81.3%; in [14], 9.04% (active); in assay [15] it was 68%; in assay [16] it was 74.7%; in assay [17], 68.4%; in [18], 86.3%. Further, in [19], the growth was 79.3%.

Regarding `COc1ccc(-c2ccnc(SCc3cc4cc(OC)ccc4[nH]c3=O)n2)cc1`, the growth is 25.8% in [1]; 39.4% in assay [2]; 48.1% in assay [3]; 34.7% in assay [4]; 14.9% in [5]; 11.8% in [6]. For the same molecule, the growth in assay [7] was 20.2%; in assay [8], 44.1%; in assay [9] it was 15.7%; in [10], 43.7%; in assay [11] it was 4.74% (active); in [12] it was 36.7%. The growth in [13] was 22.7%; in [14], 7.02% (active); in assay [15], 36.6%; in assay [16], 17.5%; in assay [17], 20.5%; in [18], 38%. Moreover, in assay [19], the growth was 19.8%.

For the molecule `CC12CC[C@@H]3[C@]4(C)COC(c5cn[nH]c5-c5ccc(Cl)cc5)O[C@@H]4CC[C@@]3(C)[C@@H]1CC(C1=CCOC1=O)O2` (stereo not given in full), the growth in assay [1] is 51.9%; in assay [2] it was 45.5%; in assay [3], 58.2%; in assay [4], 62.7%; in assay [5], 29.8%; in assay [6], 20.9%. Further, the growth is 34% in assay [7]; 57.1% in [8]; 10.3% in assay [9]; 61.6% in assay [10]; 24.9% in [11]; 58% in assay [12]. Besides, the growth in [13] was 52.1%; in [14], 5.04% (active); in assay [15] it was 60.3%; in assay [16] it was 43.8%; in assay [17], 51.2%; in assay [18], 46.7%. Moreover, the growth in assay [19] was 30.9%.

For `NS(=O)(=O)c1ccc(CCNC(=O)CSc2ccc(-c3ccc(Br)cc3)nn2)cc1`, the growth in [1] was 47.2%; in assay [2], 70.3%; in assay [3], 81.2%; in assay [4], 75.9%; in assay [5], 51.4%; in assay [6], 52.9%. For the same molecule, the growth in [7] is 62%; in [8], 75.3%; in [9] it was 83.6%; in assay [10], 71.1%; in assay [11], 36%; in assay [12] it was 75.9%. Besides, the growth is 85.2% in assay [13]; 87.7% in assay [14]; 72.5% in [15]; 59.9% in assay [16]; 79.2% in [17]; 38.5% in [18]. Further, the growth in assay [19] is 77%.

On to `O=c1oc2ccc(Br)cc2cc1C1=CSc2nc3sc4c(c3c(=O)n2N=C1)CCCC4`, for which the growth in assay [1] is 96.6%; in assay [2], 92.5%; in assay [3] it was 96.6%; in assay [4], 80.6%; in [5], 102%; in assay [6], 88.5%. In addition, the growth in [7] was 105%; in [8], 120%; in assay [9], 105%; in [10], 107%; in assay [11], 97.1%; in [12] it was 89%. Also, the growth in [13] is 88.2%; in assay [14] it was 167%; in [15], 101%; in [16], 101%; in assay [17], 100%; in [18], 90.9%. Besides, the growth in [19] is 92.4%.

With `Cn1cc(-c2cc(N)n3nc(-c4cn(C)c5ncccc45)cc3n2)c2cccnc21`, the growth in assay [1] was -33.1% (active); in assay [2], 86.5%; in assay [3] it was 104%; in [4], 86.1%; in assay [5], 79.5%; in assay [6], 77%. Also, the growth in assay [7] was 51.9%; in [8], 81.9%; in [9], 43.7%; in [10], 83.2%; in [11] it was 5.55% (active); in [12], 97.3%. In addition, the growth was -22.4% (active) in [13]; 58.8% in assay [14]; 92.7% in assay [15]; 62.6% in assay [16]; 84.2% in assay [17]; 100% in assay [18]. In addition, in [19], the growth is 93.1%.

`COc1ccc(-c2ccnc(SCc3cc4ccccc4[nH]c3=O)n2)cc1`: the growth is 76.1% in assay [1]; 63.5% in assay [2]; 82.5% in assay [3]; 32.3% in [4]; 33.6% in assay [5]; 46.9% in [6]. For the same molecule, the growth in assay [7] is 61%; in assay [8], 71%; in assay [9], 77.5%; in assay [10], 81.2%; in assay [11] it was 11.1%; in assay [12] it was 65.9%. Moreover, the growth is 59.1% in [13]; 40.2% in [14]; 87.7% in [15]; 50.3% in assay [16]; 50% in assay [17]; 79.5% in assay [18]. Also, in assay [19], the growth is 44.8%.

For the molecule `O=C(Nc1ccccc1)N1CCN(c2cc(-c3cn(-c4ccccc4)nc3-c3cccc(O)c3)ccn2)CC1`, the growth was 71% in assay [1]; 75.4% in assay [2]; 104% in assay [3]; 80.8% in assay [4]; 70% in assay [5]; 74.1% in assay [6]. Further, the growth in assay [7] is 53.9%; in assay [8] it was 94.6%; in assay [9], 45.1%; in assay [10], 95.3%; in assay [11], 29.5%; in assay [12], 84%. For the same molecule, the growth in assay [13] is 82.4%; in assay [14], 90.8%; in assay [15], 114%; in assay [16], 54.8%; in assay [17], 89.5%; in assay [18], 97.4%. Besides, the growth in assay [19] is 69.4%.

In the case of `O=c1[nH]c(=O)c2c(-c3cc4ccccc4oc3=O)ccnc2[nH]1`, the growth in assay [1] was 61.3%; in assay [2], 74.8%; in assay [3], 97%; in assay [4] it was 26.4%; in assay [5], 88.8%; in [6], 68.5%. The growth was 91.9% in [7]; 43.9% in [8]; 108% in assay [9]; 88% in assay [10]; 106% in [11]; 64% in assay [12]. Also, the growth was 64.9% in [13]; 69.5% in assay [14]; 79.6% in assay [15]; 3.14% (active) in assay [16]; 70.2% in [17]; 103% in assay [18]. Further, in assay [19], the growth was 91.4%.
